Data reported in PubChem BioAssay AID977606 (Broad Institute, 2014).
The campaign covered roughly 1,500 compounds. About 430 (29%) were called active. Only a sample is shown. Potency and affinity values are given separately. Values without a mark were called inactive. How the calls were made is not given here.

test: insulin secretion activators without glucose, dose response, counter-screen for glucose-dependent insulin secretion activators, cell-based, INS-1E, Gaussia luciferase, luminescence, cherry-pick (AID 977606); details: INS-1E Gaussia luciferase insulin secretion, no glucose, 100% = twice neutral-control luminescence; series mostly up to 35 µM; activation: at the top concentration;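 further: 0% = median of neutral control wells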

Structure (SMILES)	activation
CCOc1cc(/C=C(\CC(=O)O)c2nc3ccccc3s2)ccc1OC	13.1%
C=CCN1C(=O)CSc2ccc(C(=O)OCC)cc21	-1.71%
CC(NC(=O)C1CCCN1S(=O)(=O)c1ccc2c(c1)n(C)c(=O)c(=O)n2C)c1ccccc1 (stereo unspecified)	-5.02%
N#CCCN(Cc1ccccc1)C(=O)c1cccs1	-7.34%
CNc1nc(Cl)nc2c1ncn2-c1ccccc1	19.5%
COc1ccc(CCN2CC(=O)NC(=O)C2)cc1OC	22.1%
CCOC(=O)Cn1c(=O)n(Cc2ccccc2)c(=O)c2cccnc21	-6.95%
COc1ccc(S(=O)(=O)Nc2ccc3c(c2)OCO3)cc1OC	-6.28%
C[C@@H]1O[C@H](C2CCCC2)CC2=C1C(=O)OC(C)(C)O2	41.4%
COc1ccc(S(=O)(=O)N2CCOCC2)cc1NC(=O)COc1ccccc1	-8.73%
CCOc1ccc(C(=O)OCC(=O)Nc2cc(C)on2)cc1OCC	-7%
COc1cc(C(C(=O)NC2CCCC2)N(Cc2ccco2)C(=O)c2snc(C(N)=O)c2N)cc(OC)c1OC (stereo unspecified)	12.9%
N#CN=CN1CC=C(c2ccc(Cl)cc2)CC1	2.48%
CC(=O)Nc1sc(C)c(C)c1C(=O)OCC(=O)Nc1cc(S(C)(=O)=O)ccc1Cl	-6.45%
CCOC(=O)c1cc(CC)sc1NC(=O)COC(=O)c1cnccn1	-2.44%
COc1cc(OC)c(OC)cc1CCC(C)NC(=O)Cc1ccccc1 (stereo unspecified)	-9.61%
COc1ccc(CCNCc2cc3ccc(C)cc3[nH]c2=O)cc1OC	5.42%
COc1cc2c(cc1OC)-c1cc(Nc3ccc(N(C)C)cc3)nc(=O)n1CC2	-14.1%
COc1ccc(N2CC(NS(=O)(=O)c3cccs3)CC2=O)cc1OC (stereo unspecified)	-15.1%

Structure (SMILES)	activation
CCOC(=O)Cn1nc(-c2ccccc2)c(-c2ccccc2)nc1=O	6.82%
O=C(O)c1ccc(-c2nc(-c3ccccc3)c(-c3cccs3)[nH]2)cc1	2.7%
O=C(Cc1c[nH]c2ccccc12)N[C@@H](Cc1c[nH]c2ccccc12)C(=O)O	-0.773%
Cc1ccc(S(=O)(=O)N(C)c2nc3ccccc3n3c(C(C)C)nnc23)cc1	-5.47%
O=C(N/N=C/c1cc(Cl)ccc1O)c1ccc(Br)cc1	-1.82%
C=CCc1cccc(/C=N/NC(=O)CCC(=O)Nc2ccc(C)cc2)c1O	-11%
COc1ccc(-c2nnc(-c3cccs3)o2)cc1OC	-3.37%
CC(=O)c1cccc(N(CC(=O)NC2CCCCC2)C(=O)Cn2nnc(-c3ccccc3)n2)c1	-3.95%
CCCCOc1ccc(-c2nnn(CC(=O)c3c[nH]c4ccccc34)n2)cc1	12.5%
Cc1ccc2c(c1)C=CC(C#N)N2C(=O)c1ccccc1 (stereo unspecified)	-0.327%
CC(=O)N1CCN(c2nc(-c3cccs3)nc3ccccc23)CC1	-10.7%
CN[C@H]1C[C@@H](c2ccccc2)N(C(C)=O)C[C@H]1CO	27.8%
CCOC(=O)N1CCN(S(=O)(=O)c2ccc3c4c(cccc24)C(=O)N3)CC1	-16.3%
C=CCn1cc(Cl)cc(C(=O)Nc2ccccc2)c1=O	-11.1%
CS(=O)(=O)c1nc(S(=O)(=O)c2ccc(Cl)cc2)c(N2CCCCCC2)s1	-11.7%
c1ccc(-c2nnc3ccc(N4CCC5(CC4)OCCO5)nn23)cc1	-12.7% [at 11 µM]
O=C(O)c1ccc(-n2nnnc2SCc2ccccc2Br)cc1	3.9%
CCC1OC(C2CC2)CC2=C1C(=O)OC(C)(C)O2 (stereo unspecified)	12%
c1ccc(CCN2CCN=C2Nc2ccccc2)cc1	8.32%

Structure (SMILES)	activation
O=C(NC1CCCCC1)C(c1ccc(F)cc1)N(Cc1ccccc1)C(=O)CN1C(=O)c2ccccc2S1(=O)=O (stereo unspecified)	19.7%
COc1cc(C(=O)O)ccc1OCc1ccccc1	7.43%
COc1ccc(/C=N/NS(=O)(=O)c2ccccc2)cc1OC	-6.16%
O=C(O)c1ccc(-n2nnnc2SCc2cccc(Br)c2)cc1	-19%
CCCCNc1cc(Cl)nc(N)n1	-9.67%
O=C(N/N=C/c1ccncc1)c1cc(-c2ccc(Br)s2)[nH]n1	15.7%
CC1=CC(c2ccccc2)n2nc(NC(=O)CCC(=O)O)nc2N1 (stereo unspecified)	23.7%
CC(=O)NCCNC(=O)CNC(=O)c1ccc(Cl)cc1	-4.51%
C=CCn1cnc2scc(-c3ccc(OC)cc3)c2c1=O	-6.85%
COc1cc2c(cc1OC)/C(=C/C(=O)c1ccc(NC(C)=O)cc1)NCC2	-1.92%
COC(=O)c1sc2ccccc2c1NC(=O)c1cccs1	5.35%
O=C(Nc1nonc1NC(=O)c1cccs1)c1cccs1	2.51%
CCOc1ncccc1C(=O)Nc1ccc(S(=O)(=O)Nc2nccs2)cc1	10.1%
O=C(O)c1cccc(N/N=C/c2sc(N3CCOCC3)nc2-c2ccccc2)c1	5.36%
Cc1ccc(CC2S/C(=N/c3ccccn3)NC2=O)cc1 (stereo unspecified)	2.79%
Cc1ccc(NC(=O)CC2S/C(=N/N=C/c3c[nH]c4ccccc34)NC2=O)cc1 (stereo unspecified)	-5.04%
CCc1ccc2c(c1)cc(CN(Cc1ccco1)C(C)=O)c1nnnn12	-15.1%
N#CCc1nn2c(-c3ccccc3)ccnc2c1C#N	-3.25%
